From PubChem BioAssay (NCI) come the findings set out here.

This is part of a sample that, as a whole, favours compounds with a hit. Of some 83,000 tested, about 20% had one in any assay.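 48-hour exposure, single concentration, 96-well plates; percent growth endpoint where 0 means no net growth. Active: below 10.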 A number with no mark means an inactive call. Activity calls are given as the source filed them.

In the test the test system is MDA-MB-468 breast. The experiment in a line: NCI-60 one-dose screen, 48 h (100 = growth as untreated, 0 = no growth, -100 = all killed). To be noted: 10 µM unless noted.
Consider `Clc1cccc(Cl)c1Cn1c(-c2cncs2)nc2ccccc21`, for which the growth is 52.6%.
The figure for `COC(=O)[C@]12CC[C@@H](C)[C@H](C)[C@@H]1C1=CC[C@@H]3[C@@]4(C)C(C=O)=C[C@@](C)(COS(C)(=O)=O)C4=CC[C@@]3(C)[C@]1(C)CC2` is -59.8% (active).
Next, `O=C(O)c1ccc2c(c1)nc(Nc1cccc(Cl)c1)c1ccncc12`: -36.1% (active); `CS(=O)(=O)Nc1cncc(-c2ccc3ncnc(Nc4cncc(Cl)c4)c3c2)c1`: 16.7%.
As for `O=C(CCl)Oc1ccc(OC(=O)CCl)cc1`, the growth was 78.4%.
As to `CCN(CC)CCn1c2ccc(OC)cc2c2sc3cc(OC)ccc3c(=O)c21`, the growth is 14.5%.
As for `Cc1noc(C)c1-c1cc(O)cc(C(O)c2ccccc2)c1` (stereo not given), the growth is 24.9%.
As for `COc1cc(C2CC(=O)Nc3c2c(C)nn3-c2nc3ccccc3[nH]2)cc(OC)c1OC` (stereo not given), the growth is 96.9%.
For the molecule `O=C(/C=C/C=C/c1ccccc1)c1ccco1`, the growth is 29.3%.
On to `CCCCCCCC(=O)SCC/C=C/[C@@H]1CC(=O)NCc2nc(cs2)C2=N[C@@](C)(CS2)C(=O)N[C@@H](C(C)C)C(=O)N1`, for which the growth is 40.7%.
`O=C(Nc1cccc(-n2cc(-c3ccncc3)c(-c3ccc(O)c(Cl)c3)n2)c1)Nc1ccc(Cl)c(Cl)c1`: the growth was 27.3%.
`CCOC(=O)COc1ccc2c(c1)O/C(=C\c1ccc(O)cc1)C2=O`: the growth was 91.9%.
Turning to `N#CCCN1C/C(=C/c2ccc(Cl)cc2)C(=O)/C(=C/c2ccc(Cl)cc2)C1`, the growth was -66.5% (active).
On to `Nc1nc(N)c2c(ccc3nccc32)[nH]1`, for which the growth was 34.9%.
For `Clc1ccccc1/C=C/c1nn2c(-c3ccncc3)nnc2s1`, the growth was 97.4%.
The figure for `COc1cc2nc(NC3CCCC3)nc(NC3CCN(C(C)C)CC3)c2cc1OC` is 45.4%; for `O=c1[nH]c(-c2ccccn2)nc2sc3c(c12)CCCCCC3` it is 37.8%; for `COc1ccc(NC(=O)c2ccc(/C=C/C(=O)c3ncc[nH]3)cc2)cc1` it is 44.3%.
Take `COc1ccc(Br)cc1NC(=O)Nc1cccc2c1ccn2Cc1ccnc(N)c1`: the growth was -14.4% (active).
For the molecule `O=C(Nc1cccc2[nH]c(C(F)(F)F)nc12)c1ccc(F)cc1`, the growth was 65.6%.
On to `O=Cc1ccccc1C(=O)O`, for which the growth is -6.83% (active).
For `COc1cnc2c(c1)C(=O)c1c-2n(CCCNC(C)C)c(=O)c2cc(Cl)ccc12`, the growth was 17.7%.
`C=C(CNCCc1ccc(O)cc1)[C@@H]1CC[C@]2(COC3CCCCO3)CC[C@]3(C)[C@H](CC[C@@H]4[C@@]5(C)CCC(NCCO)C(C)(C)[C@@H]5CC[C@]43C)[C@@H]12` (stereo not given in full): the growth was -80.1% (active).
On to `CN1C[C@@H](c2ccc(Cl)cc2)[C@]2(NC(=S)N(c3ccccc3)C2=O)[C@@]12C(=O)NC1C=CC(Br)=C[C@H]12` (stereo not given in full), for which the growth was 67.7%.
On to `CC(C)(O)c1cn(CCCCN2C(=O)C(=O)c3ccccc32)nn1`, for which the growth was 95%.
`CCC1=C(c2ccc(OC)cc2)C(C)Oc2cc(OC(C)=O)ccc21` (stereo not given): the growth was -14.1% (active).
On to `CCN(CC)CCOC(=O)Nc1ccccc1Cl`, for which the growth was 104%.
The figure for `COc1cccc(-c2nn(-c3ccccc3)cc2-c2ccnc(NCCCNC(=O)Nc3ccc(Cl)c(Cl)c3)c2)c1` is -42.9% (active); for `c1ccc(CNCCN(CCNCc2ccccn2)Cc2ccc3ccccc3c2)nc1` it is -10% (active).
Take `N#Cc1nc(-c2ccc(F)cc2)oc1S(=O)(=O)N1CCOCC1`: the growth was 29%.
Turning to `COc1cccc(Cc2cc(-c3ccccc3)nn(CC(=O)c3ccccc3)c2=O)c1`, the growth is 90.6%.
On to `O=C(c1ccccc1)C1OC1C(=O)c1ccccc1` (stereo not given), for which the growth was 0.0075% (active).
For `Cc1ccc(S(=O)(=O)Oc2ccc(NC(=O)c3ccc(Cl)cc3)cc2)cc1`, the growth was 95.2%.
As for `O=C1C(=O)c2ccc(Br)cc2-c2cc(Br)ccc21`, the growth is 0.713% (active).
As to `CCCCO[C@@H]1C=C2[C@H]3CC(C)(C)C(=O)C[C@]3(C(=O)O[C@@H]3O[C@H](CO[C@@H]4O[C@H](CO)[C@@H](OC5OC(C)C(O)C(O)C5O)[C@H](O)[C@H]4O)[C@@H](O)[C@H](O)[C@H]3O)CC[C@@]2(C)[C@]2(C)CC[C@H]3C(C)(C)C(=O)CC[C@]3(C)[C@@H]12` (stereo not given in full), the growth was 101%.
As for `COc1ccc2c(c1)c(-c1nonc1-c1c[nH]c3ccc(Br)cc13)cn2C`, the growth is 52.4%.
The figure for `CC(C)(Sc1cc(C(C)(C)C)c(O)c(C(C)(C)C)c1)Sc1cc(C(C)(C)C)c(OC(=O)CCC(=O)O)c(C(C)(C)C)c1` is 47.4%; for `CC(C)NC[C@@H](C(=O)N1CCN(c2ncnc3c2[C@H](C)C[C@H]3O)CC1)c1ccc(Cl)cc1` it is -18.7% (active).
For `O=C(CCc1nnc(-c2c(Cl)cccc2Cl)o1)c1nc2ccccc2[nH]1`, the growth is -2.19% (active).
For `O=S(=O)(NCCNc1cc(-c2cn(-c3ccccc3)nc2-c2ccccc2)ccn1)c1cccc2ccccc12`, the growth is 36.6%.
